Records with an inconclusive call do not appear. Active and inactive are the calls of the source. Unless noted, calls follow the shape of the full dose curve. Starred links: 1 amine or outer side, 2 acyl side, 3 side chain; linkers in the order of their positions; H or OH if unused. Positions of bridges follow the written chain, without caps; N, C: chain ends. Non-standard residues stand in square brackets, D forms with d. Residues, ends and D or L forms follow the SMILES beside them. ξ: configuration not given here. *: point of attachment. ΔAla(3-NHCONH2) = NC(=O)NC=C(N)C(=O)O; X1 = NC1=NCCC(C(N[*:1])C(=O)[*:2])N1; ξβ3hOrn = NCCCC(N)CC(=O)*; Dap = NC[CH](N)C(=O)O
How the values were obtained:
[1] = Primary qHTS for inhibitors of SARS-S pseudo-typed particle cell entry (AID 1479145); also: nearly all actives have a fitted effect of over 45% in size
[2] = Primary qHTS for Huh7 cytotoxicity: counterscreen for inhibitors of MERS-S pseudotyped particle cell entry (AID 1479147); as to activity change, negative = cytotoxicity: % is scaled to controls: 0 for no effect and ±100 for the full control effect
[3] = Primary qHTS for inhibitors of MERS-S pseudo-typed particle cell entry (AID 1479149); also: nearly all actives have a fitted effect of over 60% in size
[4] = Primary qHTS for Vero E6 cytotoxicity: counterscreen for inhibitors of SARS-S pseudo-typed particle cell entry (AID 1479150); as to activity change, negative = cytotoxicity: % is scaled to controls: 0 for no effect and ±100 for the full control effect
[5] = Primary qHTS for inhibitors of La Crosse Virus (LACV) - induced cell death in SH-SY5Y cells (AID 1508616; active = well fitted curve in the direction sought with a large enough effect; an effect the other way counts as inactive or inconclusive;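 also: top concentration of the series differs between compounds; 0% = infected DMSO wells and 100% = uninfected DMSO wells; higher means more rescue of cells from virus-induced death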)
Procedure, shortened: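 SH-SY5Y, 6000 cells/well; cpd via pin tool in DMSO; LACV 0.01 MOI; 6 d 37C 5% CO2; ATPLite, 5 min RT; luminescence normalized to ±virus DMSO controls.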

[6] = molecular target: Calcium and integrin-binding protein 1 (Homo sapiens) (UniProt Q99828); test: Primary qHTS for Identification of Calcium Integrin Binding Protein 1 (CIB1) Competitor (AID 1508620; active = well fitted curve in the direction sought with a large enough effect; an effect the other way counts as inactive or inconclusive;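 also: GST tagged CIB1 binding a fluorescein labelled alphaIIb integrin peptide tracer; top concentration of the series differs between compounds; % is scaled to controls: 0 for no effect and ±100 for the full control effect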)
Procedure, shortened: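 Fluorescence polarization competition: GST-tagged CIB1 (1 uM final) preincubated with compound 15 min at room temperature, then FITC-labelled alphaIIb peptide (100 nM final) added. After 15 min at room temperature, polarization read at Ex 480/Em 540.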

[7] = Primary qHTS for small molecule stabilizers of the endoplasmic reticulum resident proteome: Secreted ER Calcium Modulated Protein (SERCaMP) assay (AID 1508630; active = well fitted curve in the direction sought with a large enough effect; an effect the other way counts as inactive or inconclusive; also: % is scaled to controls: 0 for no effect and ±100 for the full control effect)
Procedure, shortened: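 The SH-SY5Y reporter protocol was run at 3 concentrations up to 38.3 uM (primary) or 11 concentrations (follow-up): 16 h compound, 100 nM thapsigargin for 4 h, then extracellular luciferase luminescence.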

[8] = A High-Content qHTS Against Drug Library for the Identification of Small Molecules that Inhibit DYT1 Early Onset Primary Dystonia-Associated Cell Pathology (AID 1645839); also: series mostly up to about 46 µM
Procedure, shortened: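 Cells were seeded and left for 24 h, then dosed with compound alongside tetracycline induction of mutant EGFP-TorsinA. They were incubated for 48 h, fixed in 4% paraformaldehyde, permeabilized and imaged for mislocalization (%pathology) and cell count.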

[9] = molecular target: Cytochrome P450 2C9 (Homo sapiens) (UniProt P11712); test: Cytochrome P450 family 2 subfamily C member 9 (CYP2C9) small molecule antagonists: luciferase biochemical (cell-free) qHTS assay (AID 1645842; active = well fitted curve in the direction sought with a large enough effect in the repeat runs; an effect the other way counts as inactive or inconclusive; also: nearly all actives have a fitted effect of over 55% in size; also: potency is read from the fitted curve at half-maximal effect)
Procedure, shortened: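 P450-Glo CYP2C9 system: proluciferin substrate with enzyme in mix containing 0.4% BSA, 10 min at room temperature, then NADPH regeneration solution added and incubated 1 h at 37C. Detection reagent stopped reaction; luminescence read after 20 min as RLU.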

[10] = Cytotoxicity counterscreen for inhibitors of SARS-CoV-2 cell entry (AID 1645845); also: nearly all actives have a fitted effect of over 50% in size
Procedure, shortened: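 Counterscreen run in the same HEK293-ACE2 line as the pseudotyped-particle entry assay, without particles. Viability after 48 h at 37 C was read as ATP luminescence, scaled between cell-containing and cell-free wells.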

[11] = Confirmatory qHTS to identify inhibitors of SARS-CoV-2 cell entry (AID 1645844); also: nearly all actives have a fitted effect of over 45% in size; also: potency is read from the fitted curve at half-maximal effect
Procedure, shortened: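 HEK293-ACE2, overnight seeding; cpd 1 h, 37C/5% CO2; + SARS-CoV-2-S MLV PP (Wuhan-Hu-1, ΔC19); 48 h; Bright-Glo luminescence. Data normalised to S PP and bald PP wells.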

[12] = molecular target: Cytochrome P450 2D6 (Homo sapiens) (UniProt P10635); test: Cytochrome P450 family 2 subfamily D member 6 (CYP2D6) small molecule antagonists: luciferase biochemical (cell-free) qHTS assay (AID 1645840; active = well fitted curve in the direction sought with a large enough effect in the repeat runs; an effect the other way counts as inactive or inconclusive; also: nearly all actives have a fitted effect of over 55% in size; also: potency is read from the fitted curve at half-maximal effect)
Procedure, shortened: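 P450-Glo CYP2D6 system: proluciferin substrate converted by enzyme to luciferin, read by luminescence proportional to activity. Enzyme-substrate mix with compound 10 min at room temperature, then NADPH regeneration 1 h before detection reagent.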

Cytochrome P450 2D6 (Homo sapiens), sequence (P10635 whole entry, looked up): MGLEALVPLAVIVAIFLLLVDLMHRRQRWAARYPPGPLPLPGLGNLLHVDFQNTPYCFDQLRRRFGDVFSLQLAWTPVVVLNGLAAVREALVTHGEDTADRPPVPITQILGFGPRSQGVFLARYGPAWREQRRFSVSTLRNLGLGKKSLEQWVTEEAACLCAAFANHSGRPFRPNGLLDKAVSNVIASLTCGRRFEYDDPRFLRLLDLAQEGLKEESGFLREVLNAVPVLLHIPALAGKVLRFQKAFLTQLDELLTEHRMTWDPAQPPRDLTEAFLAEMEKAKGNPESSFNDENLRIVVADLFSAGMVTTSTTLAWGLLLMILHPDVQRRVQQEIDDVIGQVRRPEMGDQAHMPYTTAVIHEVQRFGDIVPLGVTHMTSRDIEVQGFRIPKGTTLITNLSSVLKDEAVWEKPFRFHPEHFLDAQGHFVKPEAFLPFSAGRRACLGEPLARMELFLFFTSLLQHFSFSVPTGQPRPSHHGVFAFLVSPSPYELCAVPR
Calcium and integrin-binding protein 1 (Homo sapiens), sequence (Q99828 whole entry, looked up): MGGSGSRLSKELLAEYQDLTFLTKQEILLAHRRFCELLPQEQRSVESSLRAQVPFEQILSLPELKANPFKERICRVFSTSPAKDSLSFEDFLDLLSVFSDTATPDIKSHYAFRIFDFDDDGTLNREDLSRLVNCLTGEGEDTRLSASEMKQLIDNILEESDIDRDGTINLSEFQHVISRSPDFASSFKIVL
Cytochrome P450 2C9 (Homo sapiens), sequence (P11712 whole entry, looked up): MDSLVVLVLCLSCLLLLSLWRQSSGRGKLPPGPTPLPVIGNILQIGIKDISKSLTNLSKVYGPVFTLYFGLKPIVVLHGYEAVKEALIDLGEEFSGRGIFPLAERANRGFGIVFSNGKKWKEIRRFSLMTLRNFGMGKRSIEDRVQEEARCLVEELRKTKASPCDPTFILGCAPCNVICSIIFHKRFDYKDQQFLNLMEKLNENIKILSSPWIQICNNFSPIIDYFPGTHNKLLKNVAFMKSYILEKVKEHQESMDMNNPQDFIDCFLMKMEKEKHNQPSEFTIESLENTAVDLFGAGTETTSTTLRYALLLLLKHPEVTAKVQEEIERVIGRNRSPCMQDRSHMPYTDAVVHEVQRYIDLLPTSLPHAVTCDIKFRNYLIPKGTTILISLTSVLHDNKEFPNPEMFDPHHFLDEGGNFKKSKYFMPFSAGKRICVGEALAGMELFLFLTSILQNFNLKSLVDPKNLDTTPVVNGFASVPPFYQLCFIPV

C=CCN1CC[C@]23c4c5ccc(O)c4O[C@H]2C(=O)CC[C@@]3(O)[C@H]1C5
inactive: Potency [1] | Potency [2] | Potency [3] | Potency [4] | Potency [5] | Potency [6] | outcome [7] | Potency [8] | Potency [9] | Potency [10]

O=P1(NCCCl)OCCCN1CCCl (centres undefined)
inactive: Potency [1] | Potency [2] | Potency [3] | Potency [4] | Potency [5] | Potency [6] | outcome [7] | Potency [8] | Potency [10]

CC1=C(C(=O)O)N2C(=O)[C@@H](NC(=O)[C@H](N)c3ccc(O)cc3)[C@H]2SC1
inactive: Potency [1] | Potency [2] | Potency [3] | Potency [4] | Potency [10]

C=C(CC)C(=O)c1ccc(OCC(=O)O)c(Cl)c1Cl
inactive: Potency [1] | Potency [2] | Potency [3] | Potency [4] | Potency [10]
active: Potency [11] 8.57 µM

COc1ccccc1OCC(O)COC(N)=O (centres undefined)
inactive: Potency [1] | Potency [2] | Potency [3] | Potency [4] | Potency [10]

CN(C)[C@@H]1C(=O)C(C(N)=O)=C(O)[C@@]2(O)C(=O)C3=C(O)c4c(O)cccc4[C@@](C)(O)[C@H]3C[C@@H]12
inactive: Potency [1] | Potency [2] | Potency [3] | Potency [4] | Potency [5] | Potency [6] | Potency [8] | Potency [10]
active: Potency [12] 15.5 µM

Cc1cn[nH]c1
inactive: Potency [1] | Potency [2] | Potency [3] | Potency [4] | Potency [10]

CC(C)(C)NCC(O)c1cc(Cl)c(N)c(Cl)c1 (centres undefined)
inactive: Potency [1] | Potency [2] | Potency [3] | Potency [4] | Potency [5] | Potency [6] | outcome [7] | Potency [8] | Potency [9]

OC(Cn1cncn1)(Cn1cncn1)c1ccc(F)cc1F
inactive: Potency [1] | Potency [2] | Potency [3] | Potency [4] | Potency [10]

COC(c1ccccc1)(c1ccccc1)[C@H](Oc1nc(C)cc(C)n1)C(=O)O
inactive: Potency [1] | Potency [2] | Potency [3] | Potency [4] | Potency [11] | Potency [10]

CC[C@@H](CO)NC(=O)[C@@H]1C=C2c3cccc4[nH]cc(c34)C[C@H]2N(C)C1
inactive: Potency [1] | Potency [2] | Potency [3] | Potency [4] | Potency [5] | outcome [7] | Potency [8] | Potency [9]

CN(C)CCc1c[nH]c2ccc(CS(=O)(=O)N3CCCC3)cc12
inactive: Potency [1] | Potency [2] | Potency [3] | Potency [4] | Potency [10]

O=C1CC[C@@]2(O)[C@H]3Cc4ccc(O)c5c4[C@@]2(CCN3CC2CC2)[C@H]1O5
inactive: Potency [1] | Potency [2] | Potency [3] | Potency [4] | Potency [5] | Potency [6] | outcome [7] | Potency [8] | Potency [9] | Potency [10]

CC[C@@H](CO)NCCN[C@@H](CC)CO
inactive: Potency [1] | Potency [2] | Potency [3] | Potency [4] | Potency [10]

CCOC(=O)c1ncn2c1CN(C)C(=O)c1cc(F)ccc1-2
inactive: Potency [1] | Potency [2] | Potency [3] | Potency [4] | Potency [10]

CC(C)(C)C(=O)OCOP(=O)(COCCn1cnc2c(N)ncnc21)OCOC(=O)C(C)(C)C
active: Potency [11] 0.0086 µM
inactive: Potency [1] | Potency [2] | Potency [3] | Potency [4] | Potency [10]

N[C@@H]1C[C@H]1c1ccccc1
inactive: Potency [1] | Potency [2] | Potency [3] | Potency [4] | Potency [5] | Potency [6] | outcome [7] | Potency [8] | Potency [10]
active: Potency [9] 21.9 µM

COc1ccc(C(CN(C)C)C2(O)CCCCC2)cc1 (centres undefined)
inactive: Potency [1] | Potency [2] | Potency [3] | Potency [4] | Potency [5] | outcome [7] | Potency [8] | Potency [9] | Potency [10]

Cn1cc(C2=C(c3cn(C4CCN(Cc5ccccn5)CC4)c4ccccc34)C(=O)NC2=O)c2ccccc21
active: Potency [9] 3.09 µM
inactive: Potency [1] | Potency [2] | Potency [3] | Potency [4] | Potency [6] | outcome [7] | Potency [12] | Potency [10]

FC(F)(F)c1cccc(C2=CCN(CCc3ccc4ccccc4c3)CC2)c1
active: Potency [12] 0.0098 µM
inactive: Potency [1] | Potency [2] | Potency [3] | Potency [4] | Potency [5] | Potency [6] | outcome [7] | Potency [8] | Potency [9] | Potency [10]

NCCCC(N)CC(=O)NCC1NC(=O)C(CO)NC(=O)C(N)CNC(=O)C(C2CCN=C(N)N2)NC(=O)C(=CNC(N)=O)NC1=O (stereo not drawn) (H-[Dap]S[Dap](ξβ3hOrn)[ΔAla(3-NHCONH2)][X1]; lactam 1-C; configuration not given here)
inactive: outcome [1] inactive [at 0.573 µM] | activity change, negative = cytotoxicity [2] 3.81% [at 0.573 µM] | outcome [3] inactive [at 0.573 µM] | outcome [4] inactive [at 0.573 µM] | outcome [10] inactive [at 0.702 µM]

CCN(CC)C(=O)N[C@@H]1C=C2c3cccc4[nH]cc(c34)C[C@@H]2N(C)C1
inactive: Potency [1] | Potency [2] | Potency [3] | Potency [4] | outcome [7] | Potency [8] | Potency [10]

CCCCCOC(=O)Nc1nc(=O)n([C@@H]2O[C@H](C)[C@@H](O)[C@H]2O)cc1F
inactive: Potency [1] | Potency [2] | Potency [3] | Potency [4] | Potency [10]

N[C@@H]1CONC1=O
inactive: Potency [1] | Potency [2] | Potency [3] | Potency [4] | Potency [10]
